Laboratory results reported in the supplement of paper PMC8728848.
This excerpt belongs to a sample that is enriched for the strongest signals.

What was measured:
Assay in all cases: glycan array binding signal (z-score within array); higher = stronger binding
Conditions in all cases: glycan notation: IUPAC condensed, linker removed
[1] = biological target: Fuc(a1-2)Gal(b1-4)GlcNAc(b1-3)Gal(b1-4)GlcNAc
Method in brief: (§1)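 The Consortium for Functional Glycomics database supplied 3228 glycan arrays, of which those lacking an available protein sequence were dropped. The binding signal, a within-array Z-score, was averaged across arrays of the same protein sequence and across linkers. Negative scores can be read as non-binding.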

[2] = biological target: Fuc(a1-2)Gal(b1-4)GlcNAc(b1-6)GalNAc
Method in brief: as §1

[3] = biological target: Fuc(a1-2)[GalNAc(a1-3)]Gal
Method in brief: as §1

[4] = biological target: Fuc(a1-2)[GalNAc(a1-3)]Gal(b1-3)GalNAc(b1-3)Gal(a1-4)Gal(b1-4)Glc
Method in brief: as §1

[5] = biological target: Fuc(a1-2)[GalNAc(a1-3)]Gal(b1-4)[Fuc(a1-3)]GlcNAc
Method in brief: as §1

[6] = biological target: Fuc(a1-3)[Gal3S(b1-4)]GlcNAc6S
Method in brief: as §1

[7] = biological target: Gal(a1-3)Gal(b1-4)GlcNAc(b1-6)GalNAc
Method in brief: as §1

[8] = biological target: Gal(a1-3)[Gal(a1-4)]Gal(b1-4)GlcNAc
Method in brief: as §1

[9] = biological target: Gal(b1-3)GlcNAc(a1-3)Gal(b1-4)GlcNAc
Method in brief: as §1

[10] = biological target: Gal(b1-3)GlcNAc(b1-2)Man(a1-3)[Gal(b1-3)GlcNAc(b1-2)Man(a1-6)]Man(b1-4)GlcNAc(b1-4)GlcNAc
Method in brief: as §1

[11] = biological target: Gal(b1-3)GlcNAc(b1-2)Man(a1-3)[GlcNAc(b1-4)][Gal(b1-3)GlcNAc(b1-2)Man(a1-6)]Man(b1-4)GlcNAc(b1-4)GlcNAc
Method in brief: as §1

[12] = biological target: Gal(b1-3)[GlcNAc(b1-6)]GalNAc
Method in brief: as §1

[13] = biological target: Gal(b1-4)GlcNAc(b1-2)Man
Method in brief: as §1

[14] = biological target: Gal(b1-4)GlcNAc(b1-2)Man(a1-3)Man(b1-4)GlcNAc(b1-4)GlcNAc
Method in brief: as §1

[15] = biological target: Gal(b1-4)GlcNAc(b1-2)Man(a1-3)[Man(a1-6)]Man(b1-4)GlcNAc(b1-4)GlcNAc
Method in brief: as §1

[16] = biological target: Gal(b1-4)GlcNAc(b1-3)Gal(b1-4)GlcNAc(b1-2)[Gal(b1-4)GlcNAc(b1-3)Gal(b1-4)GlcNAc(b1-6)]Man(a1-6)[Gal(b1-4)GlcNAc(b1-3)Gal(b1-4)GlcNAc(b1-2)Man(a1-3)]Man(b1-4)GlcNAc(b1-4)GlcNAc
Method in brief: as §1

[17] = biological target: Gal(b1-4)GlcNAc(b1-3)Gal(b1-4)GlcNAc(b1-3)Gal(b1-4)GlcNAc(b1-3)Gal(b1-4)GlcNAc(b1-3)Gal(b1-4)GlcNAc(b1-2)Man(a1-3)[Gal(b1-4)GlcNAc(b1-3)Gal(b1-4)GlcNAc(b1-3)Gal(b1-4)GlcNAc(b1-3)Gal(b1-4)GlcNAc(b1-3)Gal(b1-4)GlcNAc(b1-2)Man(a1-6)]Man(b1-4)GlcNAc(b1-4)GlcNAc
Method in brief: as §1

[18] = biological target: Gal(b1-4)GlcNAc(b1-3)Gal(b1-4)GlcNAc(b1-3)Gal(b1-4)GlcNAc(b1-3)Gal(b1-4)GlcNAc(b1-3)Gal(b1-4)GlcNAc(b1-2)[Gal(b1-4)GlcNAc(b1-3)Gal(b1-4)GlcNAc(b1-3)Gal(b1-4)GlcNAc(b1-3)Gal(b1-4)GlcNAc(b1-3)Gal(b1-4)GlcNAc(b1-6)]Man(a1-6)[Gal(b1-4)GlcNAc(b1-3)Gal(b1-4)GlcNAc(b1-3)Gal(b1-4)GlcNAc(b1-3)Gal(b1-4)GlcNAc(b1-3)Gal(b1-4)GlcNAc(b1-2)Man(a1-3)]Man(b1-4)GlcNAc(b1-4)[Fuc(a1-6)]GlcNAc
Method in brief: as §1

[19] = biological target: Gal(b1-4)GlcNAc(b1-6)GalNAc
Method in brief: as §1

[20] = biological target: Gal3S(b1-4)Glc
Method in brief: as §1

[21] = biological target: Gal3S6S(b1-4)GlcNAc
Method in brief: as §1

[22] = biological target: Gal6S(b1-4)GlcNAc6S
Method in brief: as §1

[23] = biological target: GalNAc(a1-3)GalNAc
Method in brief: as §1

[24] = biological target: Glc(a1-6)Glc(a1-6)Glc
Method in brief: as §1

[25] = biological target: GlcNAc(b1-2)Gal(b1-3)GalNAc
Method in brief: as §1

[26] = biological target: GlcNAc(b1-2)Man(a1-3)[GlcNAc(b1-2)Man(a1-6)]Man(b1-4)GlcNAc(b1-4)[Fuc(a1-6)]GlcNAc
Method in brief: as §1

[27] = biological target: GlcNAc(b1-2)[GlcNAc(b1-4)]Man(a1-3)[GlcNAc(b1-4)][GlcNAc(b1-2)Man(a1-6)]Man(b1-4)GlcNAc(b1-4)GlcNAc
Method in brief: as §1

[28] = biological target: GlcNAc(b1-3)Gal(b1-4)GlcNAc(b1-2)[GlcNAc(b1-3)Gal(b1-4)GlcNAc(b1-6)]Man(a1-6)[GlcNAc(b1-3)Gal(b1-4)GlcNAc(b1-2)Man(a1-3)]Man(b1-4)GlcNAc(b1-4)GlcNAc
Method in brief: as §1

[29] = biological target: GlcNAc(b1-3)Gal(b1-4)GlcNAc(b1-3)Gal(b1-4)GlcNAc(b1-2)[GlcNAc(b1-3)Gal(b1-4)GlcNAc(b1-3)Gal(b1-4)GlcNAc(b1-6)]Man(a1-6)[GlcNAc(b1-3)Gal(b1-4)GlcNAc(b1-3)Gal(b1-4)GlcNAc(b1-2)Man(a1-3)]Man(b1-4)GlcNAc(b1-4)[Fuc(a1-6)]GlcNAc
Method in brief: as §1

[30] = biological target: GlcNAc(b1-3)Gal(b1-4)GlcNAc(b1-6)[Gal(b1-3)]GalNAc
Method in brief: as §1

[31] = biological target: GlcNAc(b1-4)GlcNAc(b1-4)GlcNAc
Method in brief: as §1

[32] = biological target: Man(a1-2)Man(a1-3)[Man(a1-2)Man(a1-6)]Man(a1-6)[Man(a1-2)Man(a1-2)Man(a1-3)]Man(b1-4)GlcNAc(b1-4)GlcNAc
Method in brief: as §1

[33] = biological target: Man(a1-6)Man
Method in brief: as §1

[34] = biological target: Neu5Ac(a2-3)Gal(b1-3)]Neu5Ac(a2-3)Gal(b1-4)]GlcNAc
Method in brief: as §1

[35] = biological target: Neu5Ac(a2-3)Gal(b1-4)GlcNAc(b1-2)Man
Method in brief: as §1

[36] = biological target: Neu5Ac(a2-3)Gal(b1-4)GlcNAc(b1-3)Gal(b1-4)GlcNAc(b1-6)[Gal(b1-3)]GalNAc
Method in brief: as §1

[37] = biological target: Neu5Ac(a2-3)Gal(b1-4)GlcNAc(b1-6)GalNAc
Method in brief: as §1

[38] = biological target: Neu5Ac(a2-3)Gal(b1-4)GlcNAc(b1-6)[Gal(b1-3)]GalNAc
Method in brief: as §1

[39] = biological target: Neu5Ac(a2-3)Gal(b1-4)GlcNAc6S
Method in brief: as §1

[40] = biological target: Neu5Ac(a2-3)Gal(b1-4)[Fuc(a1-3)]GlcNAc(b1-3)Gal(b1-4)GlcNAc
Method in brief: as §1

[41] = biological target: Neu5Ac(a2-3)Gal(b1-4)[Fuc(a1-3)]GlcNAc6S
Method in brief: as §1

[42] = biological target: Neu5Ac(a2-3)GalNAc
Method in brief: as §1

[43] = biological target: Neu5Ac(a2-3)GalNAc(b1-4)GlcNAc
Method in brief: as §1

[44] = biological target: Neu5Ac(a2-6)Gal(b1-4)GlcNAc(b1-2)Man(a1-3)Man(b1-4)GlcNAc(b1-4)GlcNAc
Method in brief: as §1

[45] = biological target: Neu5Ac(a2-6)Gal(b1-4)GlcNAc(b1-3)Gal(b1-3)GlcNAc
Method in brief: as §1

[46] = biological target: Neu5Ac(a2-6)Gal(b1-4)GlcNAc(b1-3)Gal(b1-4)[Fuc(a1-3)]GlcNAc(b1-3)Gal(b1-4)[Fuc(a1-3)]GlcNAc
Method in brief: as §1

[47] = biological target: Neu5Ac(a2-6)Gal(b1-4)GlcNAc(b1-3)[Neu5Ac(a2-6)Gal(b1-4)GlcNAc(b1-6)]GalNAc
Method in brief: as §1

[48] = biological target: Neu5Ac(a2-6)Gal(b1-4)GlcNAc(b1-6)[Gal(b1-3)GlcNAc(b1-3)]Gal(b1-4)Glc
Method in brief: as §1

[49] = biological target: Neu5Ac(a2-8)Neu5Ac(a2-8)Neu5Ac
Method in brief: as §1

[50] = biological target: Neu5Ac(b2-6)GalNAc
Method in brief: as §1

[51] = biological target: Neu5Gc(a2-3)Gal(b1-4)GlcNAc(b1-3)Gal(b1-4)GlcNAc(b1-2)Man(a1-3)[Neu5Gc(a2-3)Gal(b1-4)GlcNAc(b1-3)Gal(b1-4)GlcNAc(b1-2)Man(a1-6)]Man(b1-4)GlcNAc(b1-4)GlcNAc
Method in brief: as §1

[52] = biological target: Neu5Gc(b2-6)Gal(b1-4)GlcNAc
Method in brief: as §1

B1: EULS2 M4 (Oryza sativa) (protein)
chain: MVYCRANPNYAMTARNGAVVLAPANPKDEYQHWIKDMRWSTSIKDEEGYPAFALVNKATGQAIKHSLGQSHPVRLVPYNPEVMDESVLWTESRDVGNGFRCIRMVNNIYLNFDAFHGDKYHGGVRDGTDIVLWKWCEGDSLRWKIQPYYILEQKLISEEDLNSAVDHHHHHH
- glycan array binding signal (z-score) [1]: -0.01
- glycan array binding signal (z-score) [2]: -0.469
- glycan array binding signal (z-score) [3]: -0.348
- glycan array binding signal (z-score) [4]: -0.473
- glycan array binding signal (z-score) [5]: -0.416
- glycan array binding signal (z-score) [6]: -0.356
- glycan array binding signal (z-score) [7]: 0.31
- glycan array binding signal (z-score) [8]: 7
- glycan array binding signal (z-score) [9]: -0.21
- glycan array binding signal (z-score) [10]: -0.259
- glycan array binding signal (z-score) [11]: 4.91
- glycan array binding signal (z-score) [12]: -0.511
- glycan array binding signal (z-score) [13]: -0.202
- glycan array binding signal (z-score) [14]: 2.57
- glycan array binding signal (z-score) [15]: 7.18
- glycan array binding signal (z-score) [16]: 6.97
- glycan array binding signal (z-score) [17]: -0.273
- glycan array binding signal (z-score) [18]: 4.92
- glycan array binding signal (z-score) [19]: -0.124
- glycan array binding signal (z-score) [20]: 0.203
- glycan array binding signal (z-score) [21]: -0.485
- glycan array binding signal (z-score) [22]: -0.349
- glycan array binding signal (z-score) [23]: -0.218
- glycan array binding signal (z-score) [24]: 0.287
- glycan array binding signal (z-score) [25]: -0.527
- glycan array binding signal (z-score) [26]: -0.215
- glycan array binding signal (z-score) [27]: -0.288
- glycan array binding signal (z-score) [28]: 0.417
- glycan array binding signal (z-score) [29]: -0.364
- glycan array binding signal (z-score) [30]: -0.431
- glycan array binding signal (z-score) [31]: -0.101
- glycan array binding signal (z-score) [32]: -0.4
- glycan array binding signal (z-score) [33]: 0.713
- glycan array binding signal (z-score) [34]: -0.232
- glycan array binding signal (z-score) [35]: 7.63
- glycan array binding signal (z-score) [36]: -0.233
- glycan array binding signal (z-score) [37]: -0.226
- glycan array binding signal (z-score) [38]: -1.27
- glycan array binding signal (z-score) [39]: 4.39
- glycan array binding signal (z-score) [40]: 0.35
- glycan array binding signal (z-score) [41]: -0.364
- glycan array binding signal (z-score) [42]: 0.083
- glycan array binding signal (z-score) [43]: 0.042
- glycan array binding signal (z-score) [44]: -0.572
- glycan array binding signal (z-score) [45]: 2.81
- glycan array binding signal (z-score) [46]: 4.01
- glycan array binding signal (z-score) [47]: 7.46
- glycan array binding signal (z-score) [48]: -0.428
- glycan array binding signal (z-score) [49]: -0.325
- glycan array binding signal (z-score) [50]: 0.656
- glycan array binding signal (z-score) [51]: -0.344
- glycan array binding signal (z-score) [52]: -0.504
